Experimental data taken from ChEMBL document CHEMBL1961873, “Compounds: GSK PKIS; Assays: Nanosyn kinase panel” (2012).

Columns and labels:
[1] = biological target: Mitogen-activated protein kinase 3 (Homo sapiens) (UniProt P27361); conditions: at 1 µM;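 also: values are mean percent inhibition of MAPK3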
[2] = biological target: SRSF protein kinase 3 (Homo sapiens) (UniProt Q9UPE1); conditions: at 0.1 µM
[3] = biological target: SRSF protein kinase 3 (Homo sapiens) (UniProt Q9UPE1); conditions: at 1 µM
[4] = biological target: Mitogen-activated protein kinase 14 (Homo sapiens) (UniProt Q16539); conditions: at 0.1 µM
Sequence of Mitogen-activated protein kinase 14 (Homo sapiens) (Q16539 whole entry): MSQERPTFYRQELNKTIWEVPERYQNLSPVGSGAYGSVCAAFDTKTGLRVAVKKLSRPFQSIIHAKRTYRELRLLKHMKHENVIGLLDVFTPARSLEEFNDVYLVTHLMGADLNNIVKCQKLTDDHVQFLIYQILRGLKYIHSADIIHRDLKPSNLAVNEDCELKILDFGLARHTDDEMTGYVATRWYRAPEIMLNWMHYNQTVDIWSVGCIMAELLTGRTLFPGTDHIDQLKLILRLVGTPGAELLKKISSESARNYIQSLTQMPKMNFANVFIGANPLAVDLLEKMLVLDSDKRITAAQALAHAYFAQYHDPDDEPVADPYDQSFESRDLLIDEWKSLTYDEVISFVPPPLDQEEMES

[5] = biological target: Mitogen-activated protein kinase 14 (Homo sapiens) (UniProt Q16539); conditions: at 1 µM
[6] = biological target: Mitogen-activated protein kinase 11 (Homo sapiens) (UniProt Q15759); conditions: at 0.1 µM
Sequence of Mitogen-activated protein kinase 11 (Homo sapiens) (Q15759 whole entry): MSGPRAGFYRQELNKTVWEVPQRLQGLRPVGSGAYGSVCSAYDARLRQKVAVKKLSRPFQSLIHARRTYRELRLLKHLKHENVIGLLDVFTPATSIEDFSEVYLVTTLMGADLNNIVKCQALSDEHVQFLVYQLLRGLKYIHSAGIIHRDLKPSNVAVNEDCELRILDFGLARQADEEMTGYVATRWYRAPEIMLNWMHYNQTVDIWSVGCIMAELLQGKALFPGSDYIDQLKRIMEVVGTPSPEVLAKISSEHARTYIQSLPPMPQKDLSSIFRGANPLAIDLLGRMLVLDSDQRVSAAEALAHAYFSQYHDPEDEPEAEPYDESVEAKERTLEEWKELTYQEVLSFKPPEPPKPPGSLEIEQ

[7] = biological target: Mitogen-activated protein kinase 11 (Homo sapiens) (UniProt Q15759); conditions: at 1 µM
[8] = biological target: T1, Mitogen-activated protein kinase 13 (Homo sapiens) (UniProt O15264); conditions: at 0.1 µM
T1 sequence (whole entry): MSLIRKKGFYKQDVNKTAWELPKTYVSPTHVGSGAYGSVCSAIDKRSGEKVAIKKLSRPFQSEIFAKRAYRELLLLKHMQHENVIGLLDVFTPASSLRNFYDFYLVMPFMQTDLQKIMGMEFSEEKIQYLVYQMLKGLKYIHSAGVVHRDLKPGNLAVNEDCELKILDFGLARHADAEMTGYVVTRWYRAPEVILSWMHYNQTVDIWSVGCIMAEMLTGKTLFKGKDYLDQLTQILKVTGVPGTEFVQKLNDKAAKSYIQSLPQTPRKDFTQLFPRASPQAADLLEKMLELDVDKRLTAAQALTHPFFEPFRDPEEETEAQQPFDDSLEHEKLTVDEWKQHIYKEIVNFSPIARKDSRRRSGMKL

[9] = biological target: T1, Mitogen-activated protein kinase 13 (Homo sapiens); conditions: at 1 µM
[10] = biological target: T2, Mitogen-activated protein kinase 12 (Homo sapiens) (UniProt P53778); conditions: at 0.1 µM
T2 sequence (whole entry): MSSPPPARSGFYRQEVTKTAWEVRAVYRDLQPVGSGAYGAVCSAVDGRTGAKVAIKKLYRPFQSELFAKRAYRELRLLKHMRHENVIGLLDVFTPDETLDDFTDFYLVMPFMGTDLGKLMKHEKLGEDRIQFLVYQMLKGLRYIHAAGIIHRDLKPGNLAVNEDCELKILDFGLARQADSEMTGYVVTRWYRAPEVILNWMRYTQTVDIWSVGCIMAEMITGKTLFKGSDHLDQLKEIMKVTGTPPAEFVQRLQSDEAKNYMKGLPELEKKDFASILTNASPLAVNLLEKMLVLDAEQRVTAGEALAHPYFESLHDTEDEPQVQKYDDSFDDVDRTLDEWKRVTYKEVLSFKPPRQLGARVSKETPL

[11] = biological target: T2, Mitogen-activated protein kinase 12 (Homo sapiens); conditions: at 1 µM
[12] = biological target: SRSF protein kinase 1 (Homo sapiens) (UniProt Q96SB4); conditions: at 0.1 µM
Sequence of SRSF protein kinase 1 (Homo sapiens) (Q96SB4 whole entry, canonical isoform): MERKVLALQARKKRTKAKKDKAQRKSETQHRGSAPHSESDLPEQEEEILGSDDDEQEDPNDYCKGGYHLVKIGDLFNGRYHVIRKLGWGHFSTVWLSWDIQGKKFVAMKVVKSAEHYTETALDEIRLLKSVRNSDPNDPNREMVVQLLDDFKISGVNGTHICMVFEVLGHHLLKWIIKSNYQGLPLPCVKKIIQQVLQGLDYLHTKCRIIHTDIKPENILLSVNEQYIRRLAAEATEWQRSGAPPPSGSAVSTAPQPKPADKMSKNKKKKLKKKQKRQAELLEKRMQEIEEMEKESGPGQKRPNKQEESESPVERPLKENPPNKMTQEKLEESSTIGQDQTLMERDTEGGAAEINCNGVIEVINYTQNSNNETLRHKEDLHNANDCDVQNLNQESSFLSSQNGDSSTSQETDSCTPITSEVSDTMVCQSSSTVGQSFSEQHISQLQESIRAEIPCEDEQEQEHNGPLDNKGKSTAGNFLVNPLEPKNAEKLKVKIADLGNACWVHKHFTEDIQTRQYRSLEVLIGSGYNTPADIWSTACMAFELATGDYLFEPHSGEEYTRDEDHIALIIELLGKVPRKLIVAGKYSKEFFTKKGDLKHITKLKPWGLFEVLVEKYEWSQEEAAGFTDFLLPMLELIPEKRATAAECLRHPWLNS

[13] = biological target: SRSF protein kinase 1 (Homo sapiens) (UniProt Q96SB4); conditions: at 1 µM
[14] = biological target: Phosphatidylinositol 4,5-bisphosphate 3-kinase catalytic subunit alpha isoform (Homo sapiens) (UniProt P42336); conditions: at 0.1 µM
Sequence of Phosphatidylinositol 4,5-bisphosphate 3-kinase catalytic subunit alpha isoform (Homo sapiens) (P42336 whole entry, canonical isoform): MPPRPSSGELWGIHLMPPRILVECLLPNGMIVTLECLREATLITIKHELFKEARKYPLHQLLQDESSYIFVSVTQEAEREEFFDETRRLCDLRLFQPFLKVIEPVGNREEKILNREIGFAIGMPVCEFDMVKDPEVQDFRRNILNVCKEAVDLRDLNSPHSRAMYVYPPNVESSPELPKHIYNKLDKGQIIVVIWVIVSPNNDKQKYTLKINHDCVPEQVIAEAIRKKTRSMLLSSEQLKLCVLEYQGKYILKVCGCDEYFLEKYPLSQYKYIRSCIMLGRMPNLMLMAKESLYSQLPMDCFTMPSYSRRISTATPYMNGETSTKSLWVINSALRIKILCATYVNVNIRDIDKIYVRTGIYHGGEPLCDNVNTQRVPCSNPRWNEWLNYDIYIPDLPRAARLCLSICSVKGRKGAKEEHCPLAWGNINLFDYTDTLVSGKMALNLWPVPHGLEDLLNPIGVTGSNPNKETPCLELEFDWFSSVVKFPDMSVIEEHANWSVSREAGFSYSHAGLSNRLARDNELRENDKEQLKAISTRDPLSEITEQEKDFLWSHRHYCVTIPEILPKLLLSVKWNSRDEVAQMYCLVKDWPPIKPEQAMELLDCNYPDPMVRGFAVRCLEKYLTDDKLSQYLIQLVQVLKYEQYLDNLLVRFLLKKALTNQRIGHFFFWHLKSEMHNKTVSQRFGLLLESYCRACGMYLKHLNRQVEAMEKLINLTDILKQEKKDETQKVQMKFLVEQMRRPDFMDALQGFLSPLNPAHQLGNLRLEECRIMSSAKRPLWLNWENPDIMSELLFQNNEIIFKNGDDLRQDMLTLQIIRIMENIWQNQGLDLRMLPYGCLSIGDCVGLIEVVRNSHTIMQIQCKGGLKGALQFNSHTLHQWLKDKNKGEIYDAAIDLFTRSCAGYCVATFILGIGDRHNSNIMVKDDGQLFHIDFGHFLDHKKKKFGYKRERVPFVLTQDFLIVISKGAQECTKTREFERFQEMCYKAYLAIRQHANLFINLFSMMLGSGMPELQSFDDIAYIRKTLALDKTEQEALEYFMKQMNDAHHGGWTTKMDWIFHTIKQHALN

[15] = biological target: Phosphatidylinositol 4,5-bisphosphate 3-kinase catalytic subunit alpha isoform (Homo sapiens) (UniProt P42336); conditions: at 1 µM
[16] = biological target: T3, Phosphatidylinositol 4,5-bisphosphate 3-kinase catalytic subunit delta isoform (Homo sapiens) (UniProt O00329); conditions: at 0.1 µM
T3 sequence (whole entry): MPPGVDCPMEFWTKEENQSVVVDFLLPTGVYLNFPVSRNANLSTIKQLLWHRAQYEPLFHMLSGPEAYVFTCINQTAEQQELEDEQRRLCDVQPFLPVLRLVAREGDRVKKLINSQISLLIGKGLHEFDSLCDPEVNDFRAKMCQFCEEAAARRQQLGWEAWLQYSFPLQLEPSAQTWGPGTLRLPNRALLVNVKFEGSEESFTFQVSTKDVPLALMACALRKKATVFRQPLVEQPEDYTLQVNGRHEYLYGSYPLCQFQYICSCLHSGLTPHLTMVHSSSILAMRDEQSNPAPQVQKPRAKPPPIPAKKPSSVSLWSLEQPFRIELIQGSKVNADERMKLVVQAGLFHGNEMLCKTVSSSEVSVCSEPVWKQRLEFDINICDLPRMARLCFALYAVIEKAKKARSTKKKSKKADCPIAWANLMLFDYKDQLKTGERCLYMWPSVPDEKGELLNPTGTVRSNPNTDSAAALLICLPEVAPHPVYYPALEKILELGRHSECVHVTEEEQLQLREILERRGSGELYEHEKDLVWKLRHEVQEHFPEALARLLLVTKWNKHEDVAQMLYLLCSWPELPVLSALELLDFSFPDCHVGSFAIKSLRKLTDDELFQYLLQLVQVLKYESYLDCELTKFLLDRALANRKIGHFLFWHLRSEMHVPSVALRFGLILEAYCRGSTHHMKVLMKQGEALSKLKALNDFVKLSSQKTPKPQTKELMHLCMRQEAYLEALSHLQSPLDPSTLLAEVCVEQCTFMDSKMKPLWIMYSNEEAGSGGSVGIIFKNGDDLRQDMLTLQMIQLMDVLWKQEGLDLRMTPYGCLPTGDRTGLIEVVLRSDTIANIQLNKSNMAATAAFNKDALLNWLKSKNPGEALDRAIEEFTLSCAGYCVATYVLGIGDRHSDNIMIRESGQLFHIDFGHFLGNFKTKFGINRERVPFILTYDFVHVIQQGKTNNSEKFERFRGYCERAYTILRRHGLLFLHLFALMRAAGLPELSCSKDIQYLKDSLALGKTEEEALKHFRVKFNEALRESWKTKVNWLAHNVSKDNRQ

[17] = biological target: T3, Phosphatidylinositol 4,5-bisphosphate 3-kinase catalytic subunit delta isoform (Homo sapiens); conditions: at 1 µM
[18] = biological target: Phosphatidylinositol 4-kinase beta (Homo sapiens) (UniProt Q9UBF8); conditions: at 0.1 µM
Sequence of Phosphatidylinositol 4-kinase beta (Homo sapiens) (Q9UBF8 2-816 limits assumed): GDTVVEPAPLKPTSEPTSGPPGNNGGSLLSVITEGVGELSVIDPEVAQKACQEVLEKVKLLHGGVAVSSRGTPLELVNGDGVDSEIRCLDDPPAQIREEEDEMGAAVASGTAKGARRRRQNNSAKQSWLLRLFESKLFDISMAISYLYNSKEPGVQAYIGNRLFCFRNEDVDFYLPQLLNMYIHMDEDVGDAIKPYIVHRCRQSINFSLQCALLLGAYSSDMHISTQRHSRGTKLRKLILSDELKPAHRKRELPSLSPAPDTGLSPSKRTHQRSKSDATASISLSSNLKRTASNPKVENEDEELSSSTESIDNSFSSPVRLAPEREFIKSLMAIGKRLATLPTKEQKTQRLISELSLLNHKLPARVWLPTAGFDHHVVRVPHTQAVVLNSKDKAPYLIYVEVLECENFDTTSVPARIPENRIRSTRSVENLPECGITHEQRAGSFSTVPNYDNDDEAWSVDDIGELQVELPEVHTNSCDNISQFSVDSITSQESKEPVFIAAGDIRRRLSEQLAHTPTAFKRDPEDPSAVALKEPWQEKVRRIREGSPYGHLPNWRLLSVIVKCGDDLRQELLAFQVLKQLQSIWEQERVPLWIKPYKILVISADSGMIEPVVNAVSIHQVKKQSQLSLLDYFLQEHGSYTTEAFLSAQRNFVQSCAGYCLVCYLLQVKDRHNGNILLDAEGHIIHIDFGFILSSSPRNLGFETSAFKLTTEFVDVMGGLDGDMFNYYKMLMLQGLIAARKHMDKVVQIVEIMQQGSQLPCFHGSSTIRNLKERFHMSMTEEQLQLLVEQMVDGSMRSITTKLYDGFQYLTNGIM

[19] = biological target: Phosphatidylinositol 4-kinase beta (Homo sapiens) (UniProt Q9UBF8); conditions: at 1 µM
[20] = biological target: Sphingosine kinase 1 (Homo sapiens) (UniProt Q9NYA1); conditions: at 0.1 µM;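 also: mean percent inhibition of SPHK1 activity, measured within the GSK PKIS screening panel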
Sequence of Sphingosine kinase 1 (Homo sapiens) (Q9NYA1 whole entry): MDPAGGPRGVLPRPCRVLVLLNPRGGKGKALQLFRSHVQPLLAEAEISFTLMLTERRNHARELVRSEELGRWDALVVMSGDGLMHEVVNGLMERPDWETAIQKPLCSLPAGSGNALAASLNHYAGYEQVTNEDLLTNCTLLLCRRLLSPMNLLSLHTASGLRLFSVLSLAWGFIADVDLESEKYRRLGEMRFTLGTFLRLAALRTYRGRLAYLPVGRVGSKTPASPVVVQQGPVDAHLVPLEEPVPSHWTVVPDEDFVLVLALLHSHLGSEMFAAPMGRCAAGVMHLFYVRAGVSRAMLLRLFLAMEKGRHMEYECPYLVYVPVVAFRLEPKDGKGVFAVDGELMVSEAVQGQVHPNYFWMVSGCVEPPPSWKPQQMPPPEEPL

Sequence of Mitogen-activated protein kinase 3 (Homo sapiens) (P27361 whole entry): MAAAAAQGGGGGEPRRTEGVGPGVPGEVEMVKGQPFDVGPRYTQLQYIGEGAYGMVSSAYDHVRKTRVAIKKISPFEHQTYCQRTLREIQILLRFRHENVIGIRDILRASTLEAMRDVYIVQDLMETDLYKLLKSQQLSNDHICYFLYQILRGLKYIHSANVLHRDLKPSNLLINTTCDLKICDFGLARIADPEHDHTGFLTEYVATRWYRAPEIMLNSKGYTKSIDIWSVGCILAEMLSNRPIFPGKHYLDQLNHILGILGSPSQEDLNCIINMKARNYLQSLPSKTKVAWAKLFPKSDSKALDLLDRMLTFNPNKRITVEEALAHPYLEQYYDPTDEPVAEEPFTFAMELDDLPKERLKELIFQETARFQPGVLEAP
Sequence of SRSF protein kinase 3 (Homo sapiens) (Q9UPE1 whole entry): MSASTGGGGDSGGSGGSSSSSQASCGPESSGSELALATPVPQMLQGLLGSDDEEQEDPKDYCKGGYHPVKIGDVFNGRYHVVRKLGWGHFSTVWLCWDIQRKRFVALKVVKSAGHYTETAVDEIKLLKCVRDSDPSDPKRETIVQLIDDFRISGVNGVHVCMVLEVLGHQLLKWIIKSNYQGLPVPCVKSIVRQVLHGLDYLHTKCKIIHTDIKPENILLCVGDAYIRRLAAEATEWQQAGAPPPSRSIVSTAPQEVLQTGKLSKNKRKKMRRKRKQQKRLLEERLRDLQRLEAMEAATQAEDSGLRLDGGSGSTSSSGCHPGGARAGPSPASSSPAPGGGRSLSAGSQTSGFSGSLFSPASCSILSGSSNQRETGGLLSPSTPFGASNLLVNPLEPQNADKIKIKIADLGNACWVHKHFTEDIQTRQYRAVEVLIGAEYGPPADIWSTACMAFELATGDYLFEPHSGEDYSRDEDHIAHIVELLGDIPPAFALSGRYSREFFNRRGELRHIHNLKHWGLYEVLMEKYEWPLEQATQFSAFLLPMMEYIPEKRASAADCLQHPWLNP

Compound | inhibition [1] | inhibition [2] | inhibition [3] | inhibition [4] | inhibition [5] | inhibition [6] | inhibition [7] | inhibition [8] | inhibition [9] | inhibition [10] | inhibition [11] | inhibition [12] | inhibition [13] | inhibition [14] | inhibition [15] | inhibition [16] | inhibition [17] | inhibition [18] | inhibition [19] | inhibition [20]
CCn1c(-c2nonc2N)nc2c(C#CC(C)(C)O)nc(CN3CCCC3)cc21 | 0.84% | -1.03% | -0.96% | 0.68% | -0.47% | -2.47% | 0.28% | 0.31% | -1.59% | 1.31% | 0.15% | -2.3% | -2.96% | -2.21% | -0.12% | 0.87% | 3.83% | -0.02% | -2.03% | 0.49%
CS(=O)(=O)CCN(CC#N)Cc1ccc(-c2ccc3ncnc(Nc4ccc(OCc5cccc(F)c5)c(Cl)c4)c3c2)o1 | 1.61% | -3.37% | -0.95% | 4.64% | 3.94% | 1.26% | 0.56% | 3.05% | 2.39% | 2.47% | 2.68% | -2.4% | -1.01% | 2.09% | 4.03% | 1.1% | 4.27% | 2.65% | 3.34% | 1.82%
CS(=O)(=O)Nc1ccc(N/C=C2\C(=O)Nc3ccccc32)cc1 | -3.47% | 1.49% | 0.17% | -4.68% | -2.23% | -0.39% | 3.42% | -3.94% | -3.87% | -2.29% | -0.19% | 1.24% | 1.9% | -2.27% | -1.98% | -1.26% | -0.45% | -4.55% | -0.72% | -0.88%
CC1=C(C(=O)Nc2ccc3[nH]ncc3c2)C(c2ccc3ccccc3c2)CC(=O)N1 (stereo not given) | 22.4% | 0.02% | -0.13% | 3.64% | 5.06% | -1.05% | 2.44% | 3.08% | 2.24% | -0.44% | 1.97% | -1.36% | 0.02% | 5.28% | 5.6% | 4.38% | 4.97% | -1.78% | 0.34% | 1.83%
COC(=O)Nc1nc2cc(Oc3cccc(NC(=O)Nc4cc(C(F)(F)F)ccc4F)c3)ccc2[nH]1 | 0.49% | -1.97% | -3.98% | 2.37% | 5.26% | 1.03% | 1.94% | -4.01% | -0.11% | 0.33% | -0.42% | -0.98% | -3.74% | -3.27% | -1.03% | 0.19% | 0.17% | 1.18% | 0.44% | -0.62%
NS(=O)(=O)c1ccc(N/N=C2\C(=O)Nc3ccc(C(=O)NCCc4c[nH]cn4)cc32)cc1 | 7.89% | 1.31% | -0.05% | 5.71% | 8.13% | 3.37% | 6.34% | -1.15% | 4.35% | 4.17% | 2.64% | -1.35% | -0.63% | 2.2% | 4.76% | 1.71% | 2.03% | -6.38% | -1.44% | -1.35%
COc1cccc(-n2ncc3c(N/N=C/c4cccc(F)c4)ncnc32)c1 | 0.85% | -2.57% | -3.83% | -0.34% | 5.39% | 3.19% | 0% | 2.14% | 6.21% | 4.04% | 2.67% | -1.75% | -2.37% | 2.47% | 4.79% | 2.15% | 5.82% | 2.02% | -7.13% | -0.37%
Nc1ncnc2occ(-c3ccc(NC(=O)Nc4cccc(C(F)(F)F)c4)cc3)c12 | 3.6% | 19% | 62.5% | 16.1% | 43.4% | 9.18% | 41% | 6.92% | 19.3% | 7.81% | 37.5% | 1.49% | 18.5% | 4.75% | 4.88% | 1.25% | 4.92% | -1.39% | 1.22% | 0.57%
CCn1c(-c2nonc2N)nc2cncc(C(=O)N3CC[C@H](N)C3)c21 | 2.72% | -3.11% | -1.83% | -0.78% | 10.7% | 3.38% | 9.04% | 2.29% | 5.01% | 0.14% | 3.17% | -1.03% | -0.35% | 5.37% | 4.64% | 3.17% | 3.95% | -6.46% | -9.74% | -0.79%
CC1=C(C(=O)Nc2ccc3[nH]ncc3c2)C(c2ccc(Cl)c(Cl)c2)CC(=O)N1 (stereo not given) | 14.6% | -0.02% | 1.57% | 1.46% | 4.94% | 0.46% | 0.24% | -0.61% | 2.05% | -0.46% | 1.19% | -1.56% | -3.22% | -0.33% | -0.79% | 0.18% | 1.04% | 0.44% | -1.19% | 0.43%
O=C1NC(=O)C(c2cccc(Cl)c2)=C1Nc1ccc(O)c(Cl)c1 | 2.28% | -0.01% | 2.47% | 1.38% | 8.66% | 1.96% | 4.99% | 0.26% | 0.3% | -0.58% | 0.35% | -2.71% | -4.83% | -1.72% | 5.36% | 0.8% | 4.17% | -4.92% | 1.17% | 1.58%
CS(=O)(=O)CCNCc1nc(-c2ccc3ncnc(Nc4ccc(F)c(Cl)c4)c3c2)cs1 | 3.66% | 2.2% | 1.52% | 2.36% | 5.56% | 2.75% | 5.6% | 2.57% | 1.21% | 0.83% | 1.73% | -0.47% | 1.62% | 1.55% | 16.8% | 1.95% | 5.42% | 6.61% | 5.06% | -0.56%
O=C1NC(=O)C(c2ccc(Cl)cc2)=C1Nc1ccc(Cl)c(C(=O)O)c1 | 0% | 0.85% | 1.51% | 0.32% | -0.58% | -1.36% | -1.39% | -5.51% | -3.8% | -2.36% | -2.21% | 1.64% | 3.21% | 1.09% | 2.23% | 3.38% | 2.76% | -1.72% | -4.96% | -1.27%
